Assay outcomes: PubChem BioAssay, National Center for Advancing Translational Sciences (NCATS)
The list is not random: actives were taken first. Their share in the collection is about 3.6%.
D1 antagonist: blocks dopamine activation of the human D1 receptor; P21728; HEK293 TREx D1 cells, calcium flux, dopamine EC80; hits give low values; activity change, negative = inhibition, % at 10 µM; 360,000 tested, 3.2% active; AID 504652; in the data active means activity change below about -30%
Target sequence (P21728 whole entry, looked up): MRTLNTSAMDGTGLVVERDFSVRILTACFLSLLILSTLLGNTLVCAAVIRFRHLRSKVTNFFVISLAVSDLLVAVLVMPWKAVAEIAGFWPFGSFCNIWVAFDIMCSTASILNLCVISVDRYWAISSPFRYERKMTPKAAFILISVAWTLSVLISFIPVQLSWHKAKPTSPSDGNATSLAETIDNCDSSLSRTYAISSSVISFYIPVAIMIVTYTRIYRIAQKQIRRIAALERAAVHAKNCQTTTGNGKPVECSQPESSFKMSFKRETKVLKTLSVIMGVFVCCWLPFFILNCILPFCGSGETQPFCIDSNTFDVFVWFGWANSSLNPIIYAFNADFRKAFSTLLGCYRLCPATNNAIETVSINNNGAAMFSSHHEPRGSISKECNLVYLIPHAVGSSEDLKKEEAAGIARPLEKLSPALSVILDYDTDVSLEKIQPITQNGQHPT
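Calcium flux readout: force-coupled, inducible Hek293 Trex D1 line, cells induced overnight at 30 C with tetracycline, dye-loaded 30–90 min at RT. Antagonism scored against EC80 dopamine challenge given 180 s after compound.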
LDHA inh: LDHA (human) enzyme inhibition; P00338; purified LDHA, NADH/diaphorase-resazurin fluorescence; hits give low values; activity change, % (values are at about 110 or 230 µM); 480,000 tested, 0.15% active; in the data active means activity change below about -30%; inconclusive means mostly about -25% to -30%
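Remaining NADH was detected by diaphorase (0.133 mg/mL) converting 37 µM resazurin to fluorescent resorufin, read at 0 and 20 minutes. The preceding 5-minute room-temperature reaction used 2 nM LDHA, 0.2 mM sodium pyruvate and 0.06 mM NADH at pH 7.4.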
D1 PAM: enhances dopamine response at the human D1 receptor | HEK293 TREx D1 cells, calcium flux, dopamine EC20 potentiation | AID 504651 | 360,000 tested, 0.036% active | potentiation, % at 10 µM | P21728; in the data active means potentiation above about 30%
TRHR agonist: TRH receptor (human) agonism | 360,000 tested, 0.18% active | TRHR cells, calcium flux fluo-8, FDSS agonist mode | P34981 | activation, % at 2 µM
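TRHR-expressing cells, plated overnight in medium with 10% serum, were loaded with fluo-8 calcium dye at room temperature. After a 10 s baseline, library compound was pin-added and calcium release was recorded kinetically (ex 480/em 530) as agonist response.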
D1 ag: activates the human D1 dopamine receptor; AID 504660; activation, % at 2 µM; HEK293 T-REx D1 cells, calcium flux, agonist mode; P21728; 360,000 tested, 1% active
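Agonism was scored from calcium flux recorded over 180 s (1 read/s) after pintool compound addition, following a 10-cycle baseline. Cells were inducible force-coupled HEK293 TREx D1, plated overnight at 30 C and loaded with no-wash calcium dye.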
TRHR enhancer: TRH receptor (human) allosteric enhancement. 360,000 tested, 0.66% active. P34981. TRHR cells, fluo-8 calcium fluorescence, EC20 TRH enhancement. enhancement, % at 2 µM; in the data active means enhancement above about 30%
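TRHR-expressing cells loaded with fluo-8 calcium dye were read kinetically (ex 480/em 530) during compound addition, then stimulated with an EC20 of TRH (10 nM final). Enhancement of the Gq-mediated intracellular calcium response was scored.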
A number is an active result; i = inactive; ? = inconclusive; nt = not tested or not shown; ! = not confirmed by another sample. Unless noted, no stated cut-off is given here; in the data, active means activation above about 30%; inactive means the rest.

SMILES	D1 antagonist	LDHA inh	D1 PAM	TRHR agonist	D1 ag	TRHR enhancer
CS(=O)(=O)Nc1ccccc1C(=O)Nc1cc(Cl)cc(Cl)c1	i	i	i	i	i	i
C/C(=N\NC(=O)C1CC1(c1ccccc1)c1ccccc1)c1cccc([N+](=O)[O-])c1 (stereo not given)	-77	i	i	i	i	i
Cc1ccc(NC(=O)Cn2ccsc2=N)cc1S(=O)(=O)N(C)C	i	i	i	i	i	i
O=C(Nc1cccc(NC(=O)C2CCCC2)c1)C1CCCC1	nt	i	nt	nt	nt	nt
CCOC(=O)c1sc(NC(=O)c2c(C)nn(Cc3ccccc3)c2C)cc1C	-45.0	i	i	i	i	i
CCCNC(=O)Cn1nc(C)n2c(cc3cc(F)ccc32)c1=O	i	i	i	i	i	i
O=C(CN1C(=O)NC(Cc2ccccc2)C1=O)Nc1ccc(OC(F)(F)F)cc1 (stereo not given)	i	i	i	i	i	i
CC(OC(=O)CCCN=C1NS(=O)(=O)c2ccccc21)C(=O)c1ccccc1 (stereo not given)	i	i	i	i	45	i
CSC1=N/C(=C\c2ccccc2)C(=O)N1C	nt	i	nt	nt	nt	nt
Cc1ccc2nc(CSc3nnc4c(Cl)cc(C(F)(F)F)cn34)cn2c1	nt	i	nt	nt	nt	nt
Cc1ccc(NC(=O)c2ccc(C)c(S(=O)(=O)N3CCCCCC3)c2)cc1	i	i	i	i	i	i
Cn1cnc([N+](=O)[O-])c1Sc1ccc(C(C)(C)C)cc1	i	i	i	i	35	i
CCOc1ccccc1N(CC(=O)Nc1ccccc1C(=O)O)S(C)(=O)=O	-45	i	i	i	i	i
CCOc1ccc2[nH]c(=O)c(CN(Cc3cccnc3)C(=O)Nc3ccccc3OC)cc2c1	i	i	i	i	i	i
CCc1sc(C(=O)NCCCn2ccnc2)cc1Br	i	i	i	i	i	31
COc1cccc(OCCOCC(O)CN2CCN(Cc3ccc(Cl)cc3)CC2)c1 (stereo not given)	i	i	i	i	i	i
COc1cccc(C(=O)Nc2ccccc2C(=O)OCc2cc(=O)n3c(C)csc3n2)c1	i	i	i	i	i	i
CCOC(=O)c1cc(-c2ccccc2)n(CCC(=O)Nc2ccc(C(F)(F)F)cc2)c1C	i	i	i	i	85.1	i
CSc1nc(NCc2ccco2)c2c3c(sc2n1)CN(C)CC3	-42	nt	i	i	i	i
CCc1nc(CNCc2cccc(NC(=O)c3ccc(F)cc3)c2)cs1	nt	i	nt	nt	nt	nt
CCCNC(=O)c1ccc2c(=O)c(O)c(-c3ccc(OC)cc3)[nH]c2c1	-35	i	i	i	i	i
c1ccc(COc2ccc(OCCCCN3CCCC3)cc2)cc1	-34.4	i	i	i	35.2	i
CCOc1ccc2c(=O)c(-c3ccc(OC)cc3)c(C)oc2c1	nt	i	nt	nt	nt	nt
COc1ccc(C)c2sc(N3CCCC3)nc12	-37	i	i	i	i	i
CC1CCC(NC(=O)C2(C)Cc3ccccc3C(=O)N2Cc2ccc(Cl)cc2)CC1 (stereo not given)	-52	i	i	i	i	i
SMILES	D1 antagonist	LDHA inh	D1 PAM	TRHR agonist	D1 ag	TRHR enhancer
O=C(c1ccc(CS(=O)Cc2ccc(Cl)cc2)o1)N1CCN(c2ccccn2)CC1 (stereo not given)	-36.4	i	i	i	i	i
Cc1csc2nc(COC(=O)c3ccc(F)cc3)cc(=O)n12	-38	i	i	i	i	i
COc1ccccc1NC(=O)C1CCCN(C(=O)Nc2ccc(F)cc2)C1 (stereo not given)	-81	i	i	i	i	i
Cc1cccc(CN2CCCC(C(=O)Nc3ccccc3Oc3cccnc3)C2)c1 (stereo not given)	i	i	i	i	i	i
CCOC(=O)C(NC(=O)Nc1ncccn1)(Oc1ccccc1)C(F)(F)F (stereo not given)	i	i	i	i	i	i
COc1ccc(N2CCN(CC(=O)Nc3nc(C)cs3)CC2)cc1	-40.5	i	i	i	i	i
COc1cccc(NC(=S)N(CCC(C)C)C(C)c2ccncc2)c1 (stereo not given)	i	i	i	i	i	i
Cc1ccc(OCC(=O)NNC(=S)NC(=O)C2CCCCC2)c(C)c1	i	i	i	i	47	i
COc1ccc2oc(C(=O)NCc3ccccc3CN3CCCC3)c(C)c2c1	-57	i	nt	i	i	i
CN(C)CCCN(C(=O)c1ccc2c(c1)CCCC2)c1nc2cc3c(cc2s1)OCO3	i	i	i	i	39.5	i
Clc1ccc(OCCN2CCN(Cc3nc(C4CC4)no3)CC2)cc1	nt	i	nt	nt	nt	nt
Cc1nc(COc2ccc(C(=O)N3CCN(C4CCS(=O)(=O)C4)CC3)cc2)cs1 (stereo not given)	nt	i	nt	nt	nt	nt
N#Cc1cn(C2CC2)c(=O)n(Cc2coc(-c3ccc(Cl)cc3)n2)c1=O	nt	i	nt	nt	nt	nt
COc1ccc(Nc2cc(C(=O)NCCCN(C)Cc3ccccc3)c3ccccc3n2)c(OC)c1	i	i	i	i	i	i
Cc1cc(-n2c(C)cc(C(=O)CSc3nnc(COc4ccccc4Cl)n3C)c2C)no1	nt	i	nt	nt	nt	nt
O=C(NNC(=O)c1ccccc1[N+](=O)[O-])c1ccc(NC(=O)c2ccccc2)cc1	-38	i	i	i	i	i
O=C(Nc1ccc2oc(=O)ccc2c1)c1cc(Cl)ccc1Cl	nt	i	nt	nt	nt	nt
CN(C(=O)c1cnc(N2CCOCC2)c2ccccc12)c1ccccc1Cl	nt	i	nt	nt	nt	nt
Cc1ccc(N(C)S(=O)(=O)c2ccc(-c3cnc(C4CC4)o3)cc2)cc1	-32!	i	i	i	i	i
COc1cc(C=O)cc(Cl)c1OCc1ccc(F)cc1	nt	i	nt	nt	nt	nt
COc1ccc(NS(=O)(=O)c2ccc(C(=O)N(C)Cc3cccs3)cc2)cc1	-35	i	i	i	60	i
CCNC(=S)NN1CCN(C)CC1	nt	i	nt	nt	nt	nt
COc1ccccc1OCCNC(=O)c1cc(=O)c2ccccc2o1	nt	i	nt	nt	nt	nt
CCOC(=O)[C@H]1[C@H]2COc3ccc(Cl)cc3[C@@H]2N2C(=O)c3cc(F)ccc3NC(=O)[C@@]12C	i	i	i	i	31	i
CCCn1nc(C(=O)N(C)Cc2ccccc2N2CCCCC2)c2ccccc2c1=O	nt	i	nt	nt	nt	nt
CCCNC(=S)Nc1cc(C(=O)OC)cc(C(=O)OC)c1	nt	i	nt	nt	nt	nt
CCOC(=O)c1cc(-c2ccccc2)n(CC(=O)O)c1C	i	i	i	i	i	i
CC(C)(C)CC(=O)NCCCNC(=O)c1cccc(O)c1	nt	i	nt	nt	nt	nt
CCCOc1ccc(/C(O)=C2/C(=O)C(=O)N(CCCOC)C2c2ccncc2)cc1 (stereo not given)	i	i	i	i	i	i
COc1ccc(C)cc1NC(=O)CSc1nc2scc(C)c2c(=O)[nH]1	-31	i	i	i	i	i
